# Rows were chosen to be rich in hits. Some 12% of all compounds tested hit in one or more screens of this group.
# JMJD2A Tudor: inhibitors of human JMJD2A Tudor domain. hit rate 4.4% among 390,000. Potency, µM (titrated, usually from 114 µM), for the others: at the highest dose activity change, negative = inhibition, most hits filed as inhibitors. AlphaScreen JMJD2A-Tudor / H3K4me3 peptide binding. AID 504339. O75164; also: potency is read from the fitted curve at half-maximal effect; % is scaled to controls: 0 for no effect and ±100 for the full control effect; nearly all actives have a fitted effect of over 50% in size
# PLK1 PBD block: blocks phosphopeptide binding to human PLK1 polo-box domain | Plk1 PBD binding of FITC phosphopeptide, fluorescence polarization | Potency, µM, for the others: max response, negative = inhibition, usual class: inhibitors | AID 720504 | hit rate 2.8% among 360,000; also: potency is read from the fitted curve at half-maximal effect; series mostly up to about 57 µM; % is scaled to controls: 0 for no effect and ±100 for the full control effect; nearly all actives have a fitted effect of over 65% in size
# BAZ2B block: inhibitors of human BAZ2B bromodomain | AlphaScreen BAZ2B-H3K14Ac peptide displacement | Potency, µM (series often up to 114 µM), inactives show top-dose activity change, negative = inhibition, actives largely listed as inhibitors | AID 504333 | hit rate 4.4% among 360,000; also: potency is read from the fitted curve at half-maximal effect; % is scaled to controls: 0 for no effect and ±100 for the full control effect; nearly all actives have a fitted effect of over 60% in size
#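 Inhibition is scored as reduced AlphaScreen emission. The BAZ2B/b-H3(5-23)K14Ac complex (50 nM each) in PBS pH 7.4, 0.01% Tween-20 meets compound (up to 110 uM) for 30 min at RT before bead addition.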
# PI5P4Ka inh: blocks human PI5P4K alpha kinase activity | hit rate 1.2% among 330,000 | P48426 | PI5P4Kalpha enzyme, ADP-Glo luminescence, 60 min; active compounds read low | max response, %; active = max response of -50% or lower; inconclusive = between -30% and -50%; inactive = -30% or higher; also: value at the top dose of about 77 µM; % is scaled to controls: 0 for no effect and ±100 for the full control effect
#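 Quantitative HTS of the MLSMR library against PI5P4Kalpha with substrate. ATP added last at 5 microM final; room temperature, 60 minutes. Remaining ATP depleted, ADP converted and read as luminescence.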
# HP1b chromo inh: inhibitors of HP1-beta chromodomain binding to methylated histone tails; P83916; AlphaScreen HP1-beta / biotin-H3K9me3 peptide binding; Potency, µM (highest dose often 114 µM), without a hit: at the highest dose activity change, negative = inhibition, hits mostly inhibitors; hit rate 0.56% among 390,000; AID 540317; also: potency is read from the fitted curve at half-maximal effect; nearly all actives have a fitted effect of over 70% in size
# Target sequence (P83916 whole entry, looked up): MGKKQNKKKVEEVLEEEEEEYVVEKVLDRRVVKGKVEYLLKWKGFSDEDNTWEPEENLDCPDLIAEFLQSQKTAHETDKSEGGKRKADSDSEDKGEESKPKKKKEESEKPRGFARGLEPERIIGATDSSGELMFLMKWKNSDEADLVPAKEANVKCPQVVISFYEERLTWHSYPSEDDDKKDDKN
#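 Compound inhibition of the preformed complex between 50 nM HP1-beta and 50 nM biotinylated H3K9me3 peptide was read by AlphaScreen. Buffer was PBS pH 7.4 with 0.01% Tween-20. Incubations ran 30 min at room temperature, with 10 ug/mL donor/acceptor beads.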
# G9a block: inhibitors of human histone lysine methyltransferase G9a; Q96KQ7; G9a H3K9 monomethylation, AlphaScreen, 2 h; Potency, µM (titrated, usually from 102 µM), without a hit: at the highest dose activity, negative = inhibition, usual class: inhibitors; hit rate 8.8% among 350,000; AID 504332; also: potency is read from the fitted curve at half-maximal effect; % is scaled to controls: 0 for no effect and ±100 for the full control effect; nearly all actives have a fitted effect of over 75% in size
# Target sequence (Q96KQ7 913-1193 limits assumed): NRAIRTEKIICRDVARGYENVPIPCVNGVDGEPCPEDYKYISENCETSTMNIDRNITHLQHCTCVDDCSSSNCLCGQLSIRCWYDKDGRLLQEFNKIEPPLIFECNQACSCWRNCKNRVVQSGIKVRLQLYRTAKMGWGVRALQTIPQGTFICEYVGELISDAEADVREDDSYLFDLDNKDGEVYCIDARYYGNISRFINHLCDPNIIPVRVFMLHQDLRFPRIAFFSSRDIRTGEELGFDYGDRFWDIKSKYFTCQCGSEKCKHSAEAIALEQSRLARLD
#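 Enzyme 20 nM + cpd, 15 min RT; add b-H3K9 pep 500 nM / SAM 20 uM; 2 h RT; anti-H3K9me1 Ab 0.5 ug/mL + SA donor / anti-rabbit acceptor beads 20 ug/mL each, 10 min; AlphaScreen read.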
# * marks the source's active call; other numbers are inactive results; u = inconclusive; x = no result shown; ! = not confirmed by another sample; [ ] = another dose, or the depositor's remark. Unless noted, calls follow the shape of the dose curve; as a rule, active = well fitted curve in the direction sought with a large enough effect; inconclusive = small, poorly fitted or top-dose-only effect, or another doubt; inactive = no such curve, though single readings can be large; an effect the other way counts as inactive or inconclusive.
SMILES,JMJD2A Tudor,PLK1 PBD block,BAZ2B block,PI5P4Ka inh,HP1b chromo inh,G9a block
COc1ccc(-c2noc(CCCC(=O)Nc3ccc(C(N)=O)cc3)n2)cc1,-7%,-4%,2%,x,14%,14%[59 µM]
O=C(CCCOc1ccccc1)Nc1ccccc1C(F)(F)F,7%[57.1 µM],-8%,12%,3,66%,16%[59 µM]
Cc1ccc(NC(=O)C2CCN(C(=O)[C@@H]3Cc4ccccc4CN3)CC2)c(C)c1,-32%,-10%,-12%,3,35%,45µM*
O=[N+]([O-])c1cc(Br)c(O)c(C=Nc2ccc(N3CCOCC3)cc2)c1,-24%,-15%,35µM*,-23,7%,35µM*
Cc1ccc(NS(=O)(=O)c2cccc3nsnc23)cc1C,-23%,-12%,u,-10,-3%,-37%
Cc1cc(=O)n(C)c(=O)n1CCCCCCN1CCCC1,3.2µM*,-7%,u,x,u,11µM*
COc1ccc(CNC(=O)CN2C(=O)NC(C)(c3cccc(Br)c3)C2=O)cc1 (configuration not stated),-19%,0%,-10%,-3,10%,15%
COc1ccc(OC)c(C2CC(=O)c3c([nH]c(C(=O)OCC4CCCCC4)c3C)C2)c1 (configuration not stated),-16%,x,-9%,x,10%,-5%[59 µM]
CC1=C(C(=O)Nc2ccc(C)cc2C)C(c2ccc([N+](=O)[O-])cc2)n2ncc(C(=O)Nc3ccc(F)cc3)c2N1 (configuration not stated),-13%,x,2%[57.1 µM],x,2%,-29%[59 µM]
Cc1nc(-n2nc(C)c(CCC(C)C)c2C)sc1C(=O)Nc1ccc(Cl)cc1,4%,x,10%,x,59%,-1%[59 µM]
CC(=O)c1sc(NC(=O)CN2C(=O)C3CC=CCC3C2=O)nc1-c1ccccc1 (configuration not stated),-14%,-1%,0%,4,22%,-8%
Cc1ccc(NC(=O)CCS(=O)(=O)c2ccc3c(c2)NC(=O)C(C)S3)nc1 (configuration not stated),13%,-15%,-5%,1,44%,x
Cc1[nH]c2ccc3ncccc3c2c1C,-22%,-8%,50µM*,1,27%,u
COc1ccc(-c2sc3cc(OC)c(OC)cc3c2C#CC2(O)CCCCC2)cc1,-26%,-4%,79µM*,35,20%,-33%[0.501 µM]
Cc1cccc(C(C)(C)C)c1OCCOCCN1CCCC1,2.2µM*,-9%,-28%,9,-49%,u
O=C(O)CC/C(=N\NC(=O)c1ccncc1)c1ccccc1,25µM*,-9%,-7%,1,12%,x
CCOC(=O)c1noc2ncn(CC(=O)Nc3ccc(OC)c(Cl)c3)c(=O)c12,-11%,x,-11%,x,14%[57 µM],-14%[59 µM]
CCOC(=O)C(Cc1ccnc2ccccc12)=NO,-19%,3%,x,1,7%[57 µM],x
CCN1C(=O)/C(=C/c2cnn(CC)c2C)SC1=S,-13%,-13%,-34%,-4,5%,-5%[59 µM]
Cc1cc(C)nc(SCC(=O)NN=C2CCCC2)n1,18µM*,6.7µM*,-19%,-50*,u,12%[59 µM]
CCc1ccc(NC(=O)Cn2c(=O)n(CCCC(=O)NCCc3ccc(OC)c(OC)c3)c(=O)c3ccccc32)cc1,3%,x,-1%,x,26%,-5%[59 µM]
N#CC1=C(N)N=C(SCc2cccc3ccccc23)C(C(N)=O)C12CCCCC2 (configuration not stated),56µM*,-3%,u,24,-34%,45µM*
CCCn1cc(S(=O)(=O)c2cc(C)ccc2C)c(=O)c2cc(F)c(N3CCOCC3)cc21,-20%,x,u,x,49%,-21%[59 µM]
O=c1[nH]c(=O)c2nc(-c3ccc(Cl)cc3)cnc2[nH]1,-10%,-12%,-11%,u,u,u
COc1ccc(CC(=O)NCc2n[nH]c(=S)n2-c2cccc(Cl)c2)cc1,50µM*,1%,-20%,-1,44%,3.2µM*
SMILES,JMJD2A Tudor,PLK1 PBD block,BAZ2B block,PI5P4Ka inh,HP1b chromo inh,G9a block
O=C(C1CCCCC1)N1C[C@H](O)[C@@H](n2cc(C3CC3)nn2)C[C@@H]1c1ccccc1,x,0%,x,-2,x,x
CC(=C/C(=O)O)/C=C/c1ccc([N+](=O)[O-])cc1,-7%,-8%,u,-9,32%,56µM*
Cc1nn(C)c(C)c1CS(=O)(=O)c1ccccc1,-11%,-16%,-6%,-3,35%,50µM*
COc1cccc(C2/C(=C(/O)c3cnn(-c4ccccc4)c3C)C(=O)C(=O)N2CCN(C)C)c1OC (configuration not stated),-15%[57.1 µM],-7%,u,8,21%,14µM*
CCOC(=O)c1c(C)[nH]c(C)c1S(=O)(=O)NC1CCN(C(=O)OCC)CC1,-5%,-13%,-3%,-6,66%,13%
Cn1c(/N=C/c2c(O)ccc3ccccc23)nc2ccccc21,40µM*,1.3µM*,56µM*,x,u,1.8µM*
Cc1ccc(CCC(=O)Nc2ccc(CC(=O)O)cc2)o1,u,12µM*,-20%,-24,-1%,56µM*
CC(=O)Nc1ccc(N(C(=O)Cn2nnc3ccccc32)C(C(=O)NCc2ccccc2)c2ccc(C)cc2)cc1 (configuration not stated),-14%,x,-7%,x,17%,-3%[59 µM]
Cc1csc(N2CCN(c3cc4c(cc3Cl)nc(-c3ccncc3)n4CCCN3CCCC3)CC2)n1,56µM*,-8%,u,7,3%,10µM*
CCCC(=O)N1CCCC1(C)C(=O)Nc1ccc(OC(F)F)cc1 (configuration not stated),x,2%,x,-1,x,x
Cc1ccc(C(=O)OCC(=O)Nc2cccc(Cl)c2C)c(O)c1,-14%,-1%,-3%,0,41%,-2%
Brc1ccccc1-c1nnc(CSc2nncn2-c2ccccc2)o1,u,27µM*,9%,u,-11%,-24%
COc1ccc(NC(=O)COc2ccc(/C=C/c3cccc[n+]3C)cc2OC)cc1,-9%,-1%,-15%,0,10%,9%
Cc1ccccc1NC(=O)CCC(=O)N/N=C/c1cc([N+](=O)[O-])ccc1O,-20%,-4%,u,-21,20%,-13%
CCOC(=O)c1cc(S(=O)(=O)NCc2ccc(Cl)cc2)[nH]n1,-22%,x,u,x,12%[57 µM],7.9µM*
CNc1nc(N/N=C/c2cc([N+](=O)[O-])ccc2F)nc(Nc2ccccc2)n1,-32%,1%,x,-20,26%,x
Brc1ccccc1C1=Nn2c(nnc2-c2ccccc2)SC1,-24%,u,-5%,-12,-26%,32µM*
CC/C=C\C/C=C\C/C=C\CCCCCCCC(=O)O,-27%,u,-5%,u,11%,18µM*!
Cc1c(C(=O)Nc2nonc2-c2ccc(F)cc2)oc2ccc(F)cc12,u,30µM*,14%,-2,-3%[57 µM],-5%

# Assay outcomes: PubChem, National Center for Advancing Translational Sciences (NCATS)
